The supplement of paper PMC6555819

Test system: VDR:RXRa (NR concentration 270 nM, RXRa partner concentration 90 nM)
Assay: PBM binding z-score (relative to random genomic background probes); higher = stronger binding; sequences stand for … in GC…GCGATTGACAGCGTAGAATGAAGG
Protocol: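 Protein-binding microarray (Agilent 4x180K custom design, double-stranded 60-nt probes: 5' GC cap, 34-nt variable region, 24-nt constant primer region; full probe sequence given). Purified or IVT nuclear receptor:RXRα heterodimers (3:1 NR:RXRα, mostly 270:90 nM) or homodimers were incubated for 1 h in PBS with 2% milk and no ligand, then detected with Alexa488 antibodies. Fluorescence from o1-orientation probes (~5 replicates averaged) was converted to z-scores against 500 random hg19 background probes. Variable regions are seed direct-repeat (DR0–DR5) sites, all their single-nucleotide variants and half-site ablations.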

Row | Sequence | PBM binding z-score
1 | CCGACTGGGGCACGGTTACCATAACGCACAGCCA | -0.636
2 | TCAGACAGGCGAAGGTAACTCAGGTACGCAGTCG | 0.498
3 | ATCTCTAGGTACCAAGTTCAGTGAAAGAGAGGAC | 1.64
4 | CTACCAAGGTGATCAAGGTCGTTGATTACTATTC | 5.3
5 | TGAATGAGTTTAAAGATCAGGGAACGTGGCGTCG | 1.09
6 | CGTCCAAGGTCAAAGGTCTGTGAAGAGATGACGG | 4.54
7 | CTCGAAAGGTCGTGCTCAGGTGAGAATACCAAAC | 3.39
8 | TATACAGGGTGAAAGGCCAGAGTACGAATGTCGA | 0.682
9 | CAAACTAGGTCACAGAGGTAAAAGTCCGTGCGTA | 4.96
10 | GATATTAGTTGAAAGGGCAACCGAATGATTCTCG | 0.661
11 | TCATATAGGTTAATGCTAGGTGAAAGTCCGATCT | 1.43
12 | CCGAGTAAGTTATGGGGCATTCAGGCAACGGTGA | -0.346
13 | ATATGTAGGTTAAGGGTCATTCGGGTTGGTTCGC | 6.18
14 | GCTTGTAGATCAAGGTTAAGAACGACTAAGCTAA | 0.288
15 | AGAATGAGGTTAGTAAGATCAGGGAATTGCGGTC | 0.837
16 | CCTACTGGGCCACGAAAGGTCGTTGATTCAGTGA | 1.74
17 | GCTAGCAGGCCATTTGGGTCACTCCATGACGGGC | 0.513
18 | ATCTCTAGGTAAAGATAGCTCAGTGAATGCAAAT | -0.433
19 | TCTGCTAGGTCAGTTGGTCTGCTAACGAGCTGCC | 0.0911
20 | GTACCAAGGTGAATAGATCGTTGATGAGTAGGCG | -0.155

Row | Sequence | PBM binding z-score
21 | ACTTACGGGTCAACGAGGTTATATCACGCGTATA | 7.44
22 | GCGACTGGGGCAAACCAGGTTACCATAAGGTTGG | 0.416
23 | CCTACTGGGCCCAGGTCATTGATCAGTCAAAGCA | 1.7
24 | GCTCGGAGGACAAGGTCAGAGCGTTGTCCGTAGA | 1.67
25 | TATCGGAGGACACGAAAGGTCAGAGCTCGACATC | 3.49
26 | ATCGAAAGGTCGACGAGGTGAATATACACCGTTT | 6.16
27 | CCTGCTAGGTCATGGTCAGCTGATCTACAGTATG | 1.95
28 | CCAGGCAGGTGAGAAGGTAACTCAGCCTCGATTA | -0.539
29 | CCTCGTTGGTCAAGGTCACACACGCTATAGGTAC | 3.93
30 | GATACAGGGTCAGCTAGAGGCCAGATTATGGAAA | 3.57
31 | CGTACTAGGTCATCCAGGACAGTGAATACATTGA | 4.32
32 | ACTCGGAGGACAACGGTCAGAGCTACGCCAGTGA | -0.667
33 | ATCTCTAGGTAAAAGTTGAGTGAATCCCGAGGAT | -0.00666
34 | CGAACTAGGTCAGAACACGACAGTGAAGGATGAT | 0.217
35 | ATCTCTAGCTAAAGATAGTTCAGTGAATGCAAAT | 0.182
36 | ACAGAGAGGTGAGTGAAGGTAACTCAGCTGGACG | 0.13
37 | CGGCCAAGGTCAGAGAGGTCAGTGAATGCCGAGT | 7.41
38 | TCTAGTTGGTCAAAGGGCACACACTCGAAATGCG | 1.78
39 | ATCTCCAGGTAAGACTCAGTTCAGTGAAGAACGC | 1.05
40 | TTACCAAGCTGAGCTGAGGTCGTTGATCCAACTC | 0.877
